Screens as filed in PubChem BioAssay.
HepG2 tox: HepG2 cytotoxicity, counter-screen for TGF-b inhibitors; HepG2 CAGA-GFP viability, ATP luminescence, 18 h; Potency, µM (highest dose often 46.1 µM), for the others: at the top dose activity change, negative = cytotoxicity, actives largely listed as cytotoxic; 410,000 tested, 0.76% active; AID 588856; also: potency is read from the fitted curve at half-maximal effect
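CellTiter-Glo luminescence gave cytotoxicity after 18 hours at 37 degrees C. The cells were HepG2 CAGA-GFP in 1% FBS DMEM, stimulated with 500 pg/mL TGF-beta after compound addition. %Activity was normalised to no-cell wells (complete cell-killing) and DMSO (no toxicity), and curves were fitted and classified.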
TDP1 block: blocks human tyrosyl-DNA phosphodiesterase 1 | Potency, µM (series often up to 130 µM), inactives show top-dose activity change, negative = inhibition, usual class: inhibitors | recombinant TDP1, AlphaScreen DNA substrate cleavage | Q9NUW8 | 350,000 tested, 0.28% active; also: potency is read from the fitted curve at half-maximal effect; % is scaled to controls: 0 for no effect and ±100 for the full control effect; nearly all actives have a fitted effect of over 40% in size
Target sequence (Q9NUW8 whole entry, looked up): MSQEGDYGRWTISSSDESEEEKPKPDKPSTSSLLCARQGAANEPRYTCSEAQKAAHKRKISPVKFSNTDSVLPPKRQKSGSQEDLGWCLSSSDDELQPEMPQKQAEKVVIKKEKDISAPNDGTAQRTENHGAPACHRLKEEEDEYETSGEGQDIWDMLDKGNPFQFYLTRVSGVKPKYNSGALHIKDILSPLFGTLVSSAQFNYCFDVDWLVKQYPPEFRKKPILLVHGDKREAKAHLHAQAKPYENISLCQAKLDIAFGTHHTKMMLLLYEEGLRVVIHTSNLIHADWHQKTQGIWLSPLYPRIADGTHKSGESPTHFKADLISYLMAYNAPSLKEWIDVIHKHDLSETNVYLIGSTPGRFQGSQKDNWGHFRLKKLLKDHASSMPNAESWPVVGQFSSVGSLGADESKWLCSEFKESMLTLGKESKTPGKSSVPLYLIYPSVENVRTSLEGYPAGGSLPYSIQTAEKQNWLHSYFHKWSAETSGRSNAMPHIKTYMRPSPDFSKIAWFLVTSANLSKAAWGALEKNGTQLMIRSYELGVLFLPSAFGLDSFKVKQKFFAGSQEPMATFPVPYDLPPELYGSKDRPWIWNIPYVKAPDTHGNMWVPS
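Enzyme-compound mixtures sat 15 min at room temperature, followed by a 5 min reaction with 15 nM final substrate and 10 min with AlphaScreen beads. Recombinant human Tdp1 was used at 1 nM final.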
TDP1 cell CPT: DT40-hTDP1 cell growth loss with CPT | chicken DT40 Tdp1-/-;hTDP1 cells + 20 nM CPT, ATP luminescence, 48 h | Potency, µM (series often up to 46.2 µM), for inactives: at the top dose activity change, negative = growth inhibition, most hits filed as inhibitors | 420,000 tested, 12% active; also: potency is read from the fitted curve at half-maximal effect; % is scaled to controls: 0 for no effect and ±100 for the full control effect; nearly all actives have a fitted effect of over 55% in size
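Chicken DT40 Tdp1-/- cells complemented with human TDP1, 400 cells/well, exposed to compounds plus 20 nM camptothecin for at least 48 h at 37 C; viability read as ATP content by CellTiter-Glo luminescence.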
IL1B secr inh: inhibitors of inflammasome signaling (IL-1 beta secretion); THP-1 LPS/ATP IL-1B secretion, AlphaLISA, 16 h; stronger effect = lower value; activity change, % at 57.5 µM; 360,000 tested, 4.7% active; AID 743279; in the data active = activity change below about -50%; inconclusive = mostly about -30% to -49%; also: % is scaled to controls: 0 for no effect and ±100 for the full control effect
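Secreted IL-1B measured by AlphaLISA bead assay after 16 h compound exposure of THP-1 cells; compounds (final up to 57.5 uM) added 1 h before LPS (250 ng/mL) and ATP (1.25 mM) stimulation; lower signal means less secretion.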
TGFb inhibitor: inhibitors of TGF-b signaling; Potency, µM (titrated, usually from 46.1 µM), inactives show at the highest dose activity, negative = inhibition, actives largely listed as inhibitors; 410,000 tested, 1.2% active; AID 588855; HepG2 CAGA-GFP TGF-b/SMAD3 reporter, GFP fluorescence, 18 h; TGF-beta stimulated, 500 pg/mL final; also: potency is read from the fitted curve at half-maximal effect; % is scaled to controls: 0 for no effect and ±100 for the full control effect; nearly all actives have a fitted effect of over 65% in size
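Read-out: total well GFP (ex488/em500-530) summed from mean per-cell fluorescence. Cells: HEPG2 CAGA-GFP, 1% FBS DMEM, 18 h at 37 degrees C with 500 pg/mL final TGF-beta. Unstimulated wells served as the full-inhibition control; stimulated DMSO wells = 0%.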
DT40 TDP1 no CPT: qHTS for Inhibitors of human tyrosyl-DNA phosphodiesterase 1 (TDP1): qHTS in cells in absence of CPT. DT40 Tdp1-/- hTDP1 cells, no CPT, ATP luminescence, 48 h. Potency, µM (titrated, usually from 46.2 µM), for the others: at the highest dose activity change, negative = growth inhibition, most hits filed as inhibitors. 420,000 tested, 15% active; also: potency is read from the fitted curve at half-maximal effect; % is scaled to controls: 0 for no effect and ±100 for the full control effect; nearly all actives have a fitted effect of over 55% in size
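Growth kinetics read by CellTiter-Glo luminescence after ≥48 hr at 37 °C. Cells: DT40 Tdp1-/- stably carrying human TDP1, 400 per well, compound exposure in the absence of CPT (DMSO vehicle).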
The depositor's hits bear a star; ? = inconclusive; . = no result given; [ ] = another dose, or the depositor's remark. This is a sample that favours compounds with a hit; in the whole collection about 18% have one here. Unless noted, calls follow the shape of the dose curve; as a rule, active = well fitted curve in the direction sought with a large enough effect; inconclusive = small, poorly fitted or top-dose-only effect, or another doubt; inactive = no such curve, though single readings can be large; an effect the other way counts as inactive or inconclusive.

SMILES	HepG2 tox	TDP1 block	TDP1 cell CPT	IL1B secr inh	TGFb inhibitor	DT40 TDP1 no CPT
NC(=O)N=Nc1c2[nH]c3ccccc3nc-2c2ccccc12	-12%	.	16µM*	-89*	-25%	8.2µM*
C=CCc1c(OC(C)=O)c2ccccc2n(C)c1=O	10%	8%	-22%	22	9%	-13%
CCN(CC)C(=O)CNC(=O)c1nn(-c2ccc(OC)c(Cl)c2)c(=O)c2ccccc12	-26%	.	-2%	23	-3%	-21%
Cc1ccccc1C1CC(=O)c2ccccc2C1C (configuration not stated)	7%	.	?	18	-3%	?
Cn1c(=O)oc2cc(S(=O)(=O)Nc3ccc(O)cc3)ccc21	-12%	-1%	-23%	10	-3%	?
O=C(Nc1cccc(S(=O)(=O)N2CCCCC2)c1)[C@@H]1CCCN1S(=O)(=O)c1ccccc1C(F)(F)F	8%	.	?	?	-19%	23µM*
CC(=O)Nc1c(Cl)cc(Cl)c2c1Cc1cc(Cl)ccc1-2	-7%	.	?	34	11%	?
Cc1ccc(S(=O)(=O)Nc2ccc(Nc3nccn4c(-c5cccc(OC(F)(F)F)c5)cnc34)cc2)cc1	-22%	.	18µM*	-26	?	12µM*
O=S(=O)(N1CCN(c2nc(-c3cccs3)nc3ccccc23)CC1)C(F)(F)F	-21%	.	?	.	18%	?
COc1ccc(C(=O)N2CCCC(c3nc(-c4cccs4)no3)C2)cc1 (configuration not stated)	-23%	1%	?	-21	-16%	?
COCCNc1nc(NCc2ccc(C)cc2C)c2sccc2n1	-31%	.	15µM*	2	0%	15µM*
COc1ccc(-c2c(-c3cc(OC)cc(OC)c3)n(C)c3ccc(-c4cnc(N)nc4)cc23)cc1	-2%	3%	-26%	-8	-5%	?
COc1ccc(NC(=O)Cn2cc(S(=O)(=O)Cc3ccccc3)c3ccccc32)c(OC)c1	13%	8%	5%	16	0%	5%
O=C(NCc1ccccc1)C1=C[C@H](c2csc3ccccc23)C[C@H](OCCCCO)O1	-69%	1%	16µM*	-25	?	18µM*
Cc1cc(C)cc(NC(=O)N2CCC(c3nc4ccccc4o3)CC2)c1	-22%	1%	?	0	-11%	-27%
CC(C)C(=O)Nc1nc(-c2ccc([N+](=O)[O-])cc2)cs1	-37%	-8%	9.2µM*	-16	?	4.6µM*
O=[N+]([O-])/C=C\c1ccc(N2CCCC2)c(F)c1	-35%	-3%	7.3µM*	-55*	11µM*	2.6µM*
CCOc1ccccc1Nc1nnc(-c2cc3cc(OC)ccc3oc2=O)s1	8%	3%	8.2µM*	.	6%	7.3µM*
CN(c1ccc(C(=O)NC2CCCCC2)cc1)S(=O)(=O)c1ccccc1	-26%	.	?	3	?	?
O=S(=O)(Cc1ccccc1)N1CCN(c2nc(-c3cccs3)nc3ccccc23)CC1	.	1%	?	.	.	13µM*
Cc1ccc(S(=O)(=O)N(CC(=O)Nc2ccc(F)cc2F)Cc2ccc(F)cc2)cc1	-36%	1%	18µM*	.	0%	21µM*
Cc1nnc(NC(=O)CSc2nnc(-c3ccco3)n2C(C)C)s1	7%	1%	7%	33	3%	-2%
O=C(O)CSc1nc2ccccc2nc1Cc1ccccc1F	-4%	.	-3%	13	0%	4%
Cc1ccc2nc(/C(C#N)=C/c3ccc(-c4ccccc4C(=O)O)o3)[nH]c2c1	-11%	.	-2%	-8	27%	4%
CC[N+](CC)(CC)CCOc1ccc(/C=C\c2ccccc2)cc1	.	10%[56.1 µM]	2.7µM*	.	.	2.1µM*
SMILES	HepG2 tox	TDP1 block	TDP1 cell CPT	IL1B secr inh	TGFb inhibitor	DT40 TDP1 no CPT
COc1cccc(Cn2c(=O)c(C)nc3cnc(OCc4ccccc4)nc32)c1	.	.	-23%	.	.	18µM*
CCc1ccc(NC(=O)CSc2nccn2-c2cccc(C)c2C)cc1	-31%	12%	23µM*	.	?	21µM*
COc1ccc(-n2nnnc2C(c2cccs2)N2CCN(C/C=C/c3ccccc3)CC2)cc1 (configuration not stated)	-20%	.	16µM*	0	?	16µM*
COc1cccc(NS(=O)(=O)c2ccc3[nH]cc(C(=O)NCCC(C)C)c(=O)c3c2)c1	-71%	-6%	10µM*	-16	?	15µM*
CC(=O)NC(c1cccc(F)c1)c1nc(-c2cccc(C(C)C)c2)cs1 (configuration not stated)	-10%	.	26µM*	-19	-6%	21µM*
COc1ccc(S(=O)(=O)Cc2ccc(C(=O)NC3CCC(C)CC3)o2)cc1 (configuration not stated)	19%	6%	-8%	-5	22%	?
COc1ccc2c(c1)OCC(Cc1ccc(OC)c(O)c1)C2=O (configuration not stated)	.	8%	0.73µM*	.	.	0.58µM*
O=C(NC1CCCCC1)C(c1ccccc1)N1CCc2ccccc21 (configuration not stated)	-23%	9%	26µM*	-11	-8%	21µM*
Cc1ccc(C=Nc2ccc(N(C)C)cc2)o1	-80%	12%	5.2µM*	20	?	2.1µM*
CN1CCN(c2ccc(CNC(=O)C3(C)Cc4c(-c5ccccc5)ccnc4O3)cc2)CC1 (configuration not stated)	-39%	.	26µM*	-22	15%	21µM*
O=C(NCCSCc1c(F)cccc1Cl)C1CCN(S(=O)(=O)Cc2ccccc2)CC1	-6%	-3%	-25%	.	-1%	-17%
CCn1cc(CNC(=O)c2cc(-c3ccc(C)cc3)nc3ccc(Br)cc23)c(C)n1	-22%	-4%	6.5µM*	.	-25%	13µM*
O=C(COC(=O)/C=C/c1cccc(Cl)c1)NC1CC1	4%	0%	4%	-4	-2%	5%
COc1ccc(NS(=O)(=O)c2ccc(-c3cnc(C4CC4)o3)cc2)cc1OC	-22%	7%	2.1µM*	10	-31%	1.6µM*
